Laboratory results from PubChem BioAssay (NCI).
The panel holds about 83,000 compounds, 20% with a hit somewhere; the sample as a whole holds those more often.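 A percent growth of 40 corresponds to 60% growth inhibition; 0 means no net growth; -100 means all cells died. Active threshold: below 10.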 A number with no mark means an inactive call. Calls of active or inactive are those of the source.

Legend:
Test in all cases: NCI-60 one-dose screen, 48 h (100 = growth as untreated, 0 = no growth, -100 = all killed)
Conditions in all cases: 10 µM unless noted
SK-MEL-2 melanoma = tested on: SK-MEL-2 melanoma
EKVX NSCLC = tested on: EKVX NSCLC
SN12C renal = tested on: SN12C renal
UO-31 renal = tested on: UO-31 renal
TK-10 renal = tested on: TK-10 renal
ACHN renal = tested on: ACHN renal
CAKI-1 renal = tested on: CAKI-1 renal
A498 renal = tested on: A498 renal
CCRF-CEM leukemia = tested on: CCRF-CEM leukemia
MOLT-4 leukemia = tested on: MOLT-4 leukemia
SR leukemia = tested on: SR leukemia
RPMI-8226 leukemia = tested on: RPMI-8226 leukemia
OVCAR-8 ovarian = tested on: OVCAR-8 ovarian
OVCAR-5 ovarian = tested on: OVCAR-5 ovarian
OVCAR-4 ovarian = tested on: OVCAR-4 ovarian
SK-OV-3 ovarian = tested on: SK-OV-3 ovarian
IGROV1 ovarian = tested on: IGROV1 ovarian
OVCAR-3 ovarian = tested on: OVCAR-3 ovarian
HS 578T breast = tested on: HS 578T breast
NCI/ADR-RES ovarian = tested on: NCI/ADR-RES ovarian

Compound	growth (SK-MEL-2 melanoma)	growth (EKVX NSCLC)	growth (SN12C renal)	growth (UO-31 renal)	growth (TK-10 renal)	growth (ACHN renal)	growth (CAKI-1 renal)	growth (A498 renal)	growth (CCRF-CEM leukemia)	growth (MOLT-4 leukemia)	growth (SR leukemia)	growth (RPMI-8226 leukemia)	growth (OVCAR-8 ovarian)	growth (OVCAR-5 ovarian)	growth (OVCAR-4 ovarian)	growth (SK-OV-3 ovarian)	growth (IGROV1 ovarian)	growth (OVCAR-3 ovarian)	growth (HS 578T breast)	growth (NCI/ADR-RES ovarian)
C=CN(C(=O)N1CCN(c2cc3c(cc2F)c(=O)c(C(=O)O)cn3C2CC2)CC1)c1nc(-c2ccc(OC)cc2)cs1	18.4%	23.7%	11.3%	15.5%	42.8%	23.6%	17.3%	8.44% (active)	8.17% (active)	18%	20.4%	-6.11% (active)	14.3%	33.8%	35.3%	17.6%	39.6%	13.7%	20.3%	37.6%
CC(C)=CCNc1ncnc2c1ncn2C1OC(CO)C(O)C1O (stereo not given)	-33.2% [1 mM] (active)	41.1% [1 mM]	-2.66% [1 mM] (active)	-72.4% [1 mM] (active)	-10.5% [1 mM] (active)	2.42% [1 mM] (active)	-36.9% [1 mM] (active)	-54.2% [1 mM] (active)	-56.6% [1 mM] (active)	-26.6% [1 mM] (active)	1.23% [1 mM] (active)	-40.1% [1 mM] (active)	-40.8% [1 mM] (active)	19.2% [1 mM]	-2.16% [1 mM] (active)	-21.5% [1 mM] (active)	4.13% [1 mM] (active)	-69.9% [1 mM] (active)	-16.8% [1 mM] (active)	-33.2% [1 mM] (active)
CCN1CCN(c2cc(C)nc(N(CCNc3ccnc4cc(Cl)ccc34)Cc3ccc4c(c3)OCO4)n2)CC1	-82.8% (active)	22.2%	74.4%	-30.6% (active)	-48% (active)	0.724% (active)	53.6%	-1.76% (active)	-18.5% (active)	-34.1% (active)	-44.9% (active)	-19.3% (active)	3.09% (active)	40.5%	19.8%	-16.2% (active)	10.2%	-55.8% (active)	30%	-13.9% (active)
COc1ccc(CCN(CC(=O)N(CC(N)=O)C2CCC[C@@H]2OCc2ccccc2)C(=O)CN(C(=O)CN(CCc2ccc(Cl)cc2)C(=O)CN(C(=O)CN(C)Cc2ccccc2F)[C@H](C)C2CCCCC2)[C@H](C)C2CCCCC2)cc1OC (stereo not given in full)	1.88% (active)	30.8%	35.3%	37.3%	15.6%	28.8%	94.7%	32%	7.58% (active)	-37% (active)	-37.1% (active)	-0.194% (active)	32.2%	49.2%	48.9%	38.4%	43.4%	32.5%	64.3%	79.2%
Cc1ccc(Cl)cc1NC(=O)c1sc2nc3c(cc2c1N)C(=O)CCC3	64.5%	75.3%	80.6%	83.4%	96.6%	55.9%	41.4%	51.2%	49.2%	84.9%	68.9%	95.1%	90%	94.2%	90.1%	42.4%	75.7%	22.1%	60.9%	43.8%
CSC(SC)=C(C#N)c1nc2ccccc2s1	40%	74.2%	34.9%	51.8%	112%	62.4%	55.8%	49.9%	24.7%	63.6%	81.2%	25%	70.2%	72.5%	68.1%	19.6%	49.3%	70%	77.1%	76.7%
O=C1Nc2ccccc2C1(c1c[nH]c2ccccc12)c1c[nH]c2ccccc12	87.7%	23.3%	1.17% (active)	33.6%	-10.1% (active)	1.55% (active)	44%	49.3%	65%	46.7%	77.1%	77.5%	-9.32% (active)	65.4%	-25.2% (active)	72.8%	8.3% (active)	-47.2% (active)	-17.9% (active)	27.1%
CCc1n(Cc2ccc3ccccc3n2)cc[n+]1Cc1ccc2ccccc2n1	-27.3% (active)	31.9%	10.7%	89.5%	41.9%	93.3%	98%	84.9%	28.1%	28.6%	30.2%	-1.65% (active)	27.1%	43.2%	14.5%	33.4%	30%	14.2%	44.8%	104%
CC[C@]12C=CCN3CC[C@@]4(c5ccc(OC)cc5N(C)[C@H]4[C@@](O)(C(=O)OC)[C@@H]1OC(=O)CCC[P+](c1ccccc1)(c1ccccc1)c1ccccc1)[C@@H]32	-65.3% (active)	10.3%	2.73% (active)	80%	22.3%	89.9%	52.2%	13.7%	11.1%	5.41% (active)	9.57% (active)	-12.6% (active)	3.13% (active)	21.4%	-3.58% (active)	-21% (active)	-0.0574% (active)	-2.49% (active)	25.5%	100%
CN1C(=O)/C(=C/c2ccc(C(=O)Nc3ncc(Cc4cccc(Cl)c4)s3)cc2)SC1=S	91.7%	55.9%	84.2%	55.6%	56%	33.2%	26.3%	74.9%	69.3%	52.4%	85.2%	60.8%	64.1%	61.8%	52.9%	72.1%	61.9%	69%	74.6%	56.9%
Cc1ccc(C)c(/C=C2\CN(C(=O)OC(C)(C)C)C/C(=C\c3cc(C)ccc3C)C2=O)c1	82%	82.8%	31.4%	61.1%	89.1%	15.5%	45.2%	73%	4.98% (active)	7.4% (active)	0.122% (active)	-24.4% (active)	12.7%	86.1%	22%	87.7%	78.1%	13.1%	43.9%	26.5%
N#Cc1c(-c2ccccc2)nc(SCC(O)CN2CCOCC2)nc1N1CCOCC1 (stereo not given)	7.33% (active)	65.4%	57.8%	41.7%	40.8%	54.4%	37.4%	-3.34% (active)	88%	83.2%	85.1%	105%	33.4%	61.2%	68.6%	41.1%	-29.5% (active)	35.4%	6.19% (active)	72.7%
[2H]C([2H])([2H])Oc1ccc(F)cc1/C=C/C(=O)/C=C(/C=C/c1cc(F)ccc1OC([2H])([2H])[2H])OB(F)F	94.2%	99.7%	67.4%	53.9%	96.9%	54.5%	74.1%	111%	1.24% (active)	4.82% (active)	22.7%	10.7%	19.2%	107%	74.7%	107%	87.4%	42.1%	91.9%	76.5%
C/C(=N\O)[C@@H]1CC[C@]2(CO)CC[C@]3(C)[C@H](CC[C@@H]4[C@@]5(C)CCCNC(C)(C)[C@@H]5CC[C@]43C)[C@@H]12	95.2%	92.7%	85.4%	69.3%	109%	98.6%	79.4%	107%	58.9%	33.3%	12.5%	53.4%	91.2%	88.5%	77.2%	105%	65.2%	80.3%	84.3%	96.6%
